In PubChem BioAssay (NCATS):
Inconclusive results are not listed. The source made the active and inactive calls. Calls follow the shape of the dose curve; as a rule, active = well fitted inhibition curve with a large enough effect; inconclusive = small, poorly fitted or top-dose-only effect; inactive = no such curve, though single readings can be large or run the other way.

Molecular target: Cytochrome P450 3A4 (Homo sapiens) (UniProt P08684)
Test: qHTS Assay for Inhibitors and Substrates of Cytochrome P450 3A4 (AID 884); also: nearly all actives have a fitted effect of over 50% in size
Conditions: recombinant CYP3A4, Luciferin-PPXE luminescence; series mostly up to 57.1 µM
In short: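 Luminescent readout of luciferin produced by CYP3A4 (20 nM) dealkylation of Luciferin-PPXE, 25 uM (its KM). NADPH-driven reaction ran 60 min at RT after 10 min compound preincubation; data scaled to 57 uM ketoconazole as 100% inhibition.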
Potency is read from the fitted curve at half-maximal effect.

Sequence of Cytochrome P450 3A4 (Homo sapiens) (P08684 whole entry, looked up): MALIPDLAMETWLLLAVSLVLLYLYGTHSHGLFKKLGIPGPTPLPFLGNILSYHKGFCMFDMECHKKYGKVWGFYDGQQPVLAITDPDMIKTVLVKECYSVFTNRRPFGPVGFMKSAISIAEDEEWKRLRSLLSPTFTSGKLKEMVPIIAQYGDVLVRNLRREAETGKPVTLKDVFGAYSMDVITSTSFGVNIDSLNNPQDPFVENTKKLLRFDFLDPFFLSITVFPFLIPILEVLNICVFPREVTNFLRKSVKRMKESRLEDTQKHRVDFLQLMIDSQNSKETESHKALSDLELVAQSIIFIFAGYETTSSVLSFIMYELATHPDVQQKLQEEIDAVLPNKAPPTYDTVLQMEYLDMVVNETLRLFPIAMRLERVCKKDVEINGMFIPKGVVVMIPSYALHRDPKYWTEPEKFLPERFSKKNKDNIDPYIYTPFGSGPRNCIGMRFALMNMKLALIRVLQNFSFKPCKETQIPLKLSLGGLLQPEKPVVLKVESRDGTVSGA

Potency, active:
CCC1=C(OC(=O)N(CC)CC)N2C(=O)OC(=NCC3CC3)[C@]2(C)[C@H]2C1=CC[C@H]1C(=O)N(CC(=O)OC)C(=O)[C@H]12 7.94 µM
COC(=O)[C@H]1C[C@@H]2CC[C@@H](O)C[C@@H]2N1Cc1c(F)cccc1Cl 12.6 µM
CN1C[C@@H]2C(c3ccc(Cl)nc3)C3(c4ccccc4)CC2(C3)[C@H]1c1ccccc1 (stereo partly specified) 12.6 µM
CO[C@H]1COC(=O)[C@H](C)NC(=O)C/C=C\[C@@H](C)[C@@H](NS(=O)(=O)c2ccc(C)cc2)COC(=O)C/C=C\[C@@H]1C 3.98 µM
CC(Cc1ccccc1)C(=O)NCCc1c[nH]c2ccccc12 (stereo unspecified) 2.51 µM
COC(=O)[C@@H]1C[C@@H]2CC[C@@H](O)C[C@@H]2N1CC1CCCCC1 12.6 µM
CCC1=C2CC[C@H]3C(=O)N(CC(=O)OC)C(=O)[C@H]3[C@H]2[C@@]2(C)C(=NCCc3c[nH]c4ccccc34)OC(=O)N2C1=O 6.31 µM
COC(=O)c1ccc(C(/C=C/[C@@H](C)C(=O)NCCc2c[nH]c3ccccc23)NC(=O)OCc2ccccc2)cc1 (stereo partly specified) 3.16 µM
CCC1=C2CC[C@H]3C(=O)NC(=O)[C@H]3[C@H]2[C@@]2(Cc3ccccc3)C(=NCc3ccccc3)OC(=O)N2C1=O 6.31 µM
CCC1=C(OC(=O)N(CC)CC)N2C(=O)OC(=NCCOC)[C@]2(Cc2ccccc2)[C@H]2C1=CC[C@H]1C(=O)N(CC(=O)OC)C(=O)[C@H]12 6.31 µM
Cn1c(=O)c(C(=O)COC(=O)c2cc(C(F)(F)F)nc3c(C(F)(F)F)cccc23)c(N)n(CC2CC2)c1=O 3.98 µM
